The list is not random: actives were taken first. Their share in the collection is about 5.5%.
Mito fusion act: inhibitors of mitochondrial division or activators of mitochondrial fusion; S. cerevisiae fusion-defective mutant growth rescue, CellTiterGlo 48 h; Potency, µM (series often up to 46.1 µM), for inactives: at the highest dose growth rescue (activation), actives largely listed as activators; hit rate 0.23% among 320,000; AID 485298; also: % of control where 0% means no effect; nearly all actives have a fitted effect of over 45% in size
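S. cerevisiae fusion-defective temperature-sensitive mutants (e.g. fzo1-1, mgm1-5) grown 48 h at 37C in YPEG (ethanol/glycerol non-fermentable) medium with 23 nl compound per well; growth rescue read as CellTiterGlo luminescence.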
RORg inh: blocks mouse ROR gamma transcriptional activity; Drosophila S2 Gal4-RORgamma UAS-luciferase reporter, 20 h; Potency, µM (doses to about 53.6 µM), without a hit: at the highest dose activity change, negative = inhibition, actives largely listed as inhibitors; hit rate 5.4% among 310,000; also: % is scaled to controls: 0 for no effect and ±100 for the full control effect; nearly all actives have a fitted effect of over 60% in size
Target sequence (P51450 whole entry, looked up, the tested form may be a part): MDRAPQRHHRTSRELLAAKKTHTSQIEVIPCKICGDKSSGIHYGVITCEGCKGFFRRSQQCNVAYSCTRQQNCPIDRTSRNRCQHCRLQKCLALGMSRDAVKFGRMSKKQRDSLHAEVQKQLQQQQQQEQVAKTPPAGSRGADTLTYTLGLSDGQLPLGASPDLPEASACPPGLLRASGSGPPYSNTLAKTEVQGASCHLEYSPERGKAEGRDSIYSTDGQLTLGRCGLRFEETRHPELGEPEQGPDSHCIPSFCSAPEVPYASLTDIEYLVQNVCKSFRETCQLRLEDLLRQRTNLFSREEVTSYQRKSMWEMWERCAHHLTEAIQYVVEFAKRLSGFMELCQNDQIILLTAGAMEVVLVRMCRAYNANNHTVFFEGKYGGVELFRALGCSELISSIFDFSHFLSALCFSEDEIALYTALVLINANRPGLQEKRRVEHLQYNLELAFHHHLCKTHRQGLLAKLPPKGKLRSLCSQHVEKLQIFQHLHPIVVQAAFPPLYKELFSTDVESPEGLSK
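In this cell-based reporter format, copper sulfate (700 uM final) drives Gal4–ROR gamma fusion expression from a metallothionein promoter in Drosophila Schneider cells; compounds preincubated 1 hr, reporter read after 20 hr at ambient temperature.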
Integrin act MD: integrin-mediated muscular dystrophy alleviation activation. hit rate 0.064% among 350,000. alpha7betagal myoblasts, beta-gal FDG fluorescence, 48 h. AID 624291. Potency, µM (titrated, usually from 38.3 µM), for inactives: top-dose activation, hits mostly activators;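 also: 100% = response of the positive control SU9516; nearly all actives have a fitted effect of over 60% in size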
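alpha7betagal+/- myoblasts (passage 13, 250/well) treated 48 h at 37C with compounds at 1:260 dilution of DMSO stock. Lysed, then beta-galactosidase activity read as FDG fluorescence (ex 480/em 540) after 30 min, with pre-read for autofluorescence.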
BCR signal inh: inhibitors of chronic active B-cell receptor signaling; ABC-DLBCL IkBa-CBG/CBR reporter, luminescence ratio, 4 h; Potency, µM (titrated, usually from 46.1 µM), for inactives: at the highest dose activity change, negative = inhibition, most hits filed as inhibitors; hit rate 0.05% among 340,000; active = well fitted inhibition curve with a large enough effect in the signal ratio, with a control signal flat, not every such curve was filed as active; inconclusive = small, poorly fitted or top-dose-only effect, or effect the other way, or a change in a side signal; the % refers to the signal ratio;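 also: plate controls were basal doxycycline-induced cells for no effect and cells given 10 µM MG132 for full effect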
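Concentration-response series (up to 46 uM) were applied to TMD8 dual-reporter cells for 4 h at 37C with doxycycline. Green/red ratio, after filter-overlap correction, defined %Activity; red signal alone was normalised to basal cells and zero luminescence.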
uPA surface inh: cell surface uPA generation inhibition; AID 540303; Potency, µM (doses to about 38.3 µM), for the others: at the highest dose activity change, negative = inhibition, hits mostly inhibitors; hit rate 0.31% among 330,000; cell surface uPA generation assay, qHTS; active = well fitted inhibition curve with a large enough effect; inconclusive = small, poorly fitted or top-dose-only effect; inactive = no such curve, though single readings can be large or run the other way; tested in mouse RAW 264.7 cells; also: % is scaled to controls: 0 for no effect and ±100 for the full control effect; nearly all actives have a fitted effect of over 55% in size
Gal4-VP16 FLuc: Gal4-VP16 reporter inhibition counter-screen. Drosophila S2 Gal4-VP16 UAS-luciferase, luminescence, 20 h. Potency, µM (highest dose often 53.6 µM), inactives show at the highest dose activity, negative = inhibition, hits mostly inhibitors. hit rate 3.5% among 310,000;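 also: Gal4-VP16 expression switched on by copper sulfate through the metallothionein promoter; % is scaled to controls: 0 for no effect and ±100 for the full control effect; nearly all actives have a fitted effect of over 50% in size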
Numbers without * were called inactive; ? = inconclusive; . = no result given; ! = not confirmed by another sample; [ ] = dose if it differs, or a comment. Unless noted, calls follow the shape of the dose curve; as a rule, active = well fitted curve in the direction sought with a large enough effect; inconclusive = small, poorly fitted or top-dose-only effect, or another doubt; inactive = no such curve, though single readings can be large; an effect the other way counts as inactive or inconclusive. Potency is read from the fitted curve at half-maximal effect.

SMILES | Mito fusion act | RORg inh | Integrin act MD | BCR signal inh | uPA surface inh | Gal4-VP16 FLuc
CN1CCN(c2ccnc(-c3ccc(N(C)C)cc3)n2)CC1 | . | 3% | . | . | . | -9%
COc1cccc(-n2c(CCn3nc(C)c([N+](=O)[O-])c3C)n[nH]c2=S)c1 | 2% | ? | 0% | 0% | 1% | -10%
CCN(C(=O)COC(=O)c1ccc(=O)n(Cc2ccccc2)n1)C1CCCCC1 | -3% | . | ? | 1% | 4% | .
COc1ccc(NS(=O)(=O)c2cc(NC(=O)c3ccc(=O)[nH]n3)ccc2C)cc1 | -2% | . | 1% | 0% | ? | .
CCn1cc(/C=N/NC(=O)c2cc3c(ccc4ccccc43)o2)c2ccccc21 | 9% | 7.1µM* | 4% | -5% | -6% | ?
O=C(N/N=C/c1cc(Br)ccc1OC(=O)c1ccc(Br)cc1)c1ccncc1 | 2% | 2.8µM* | -33% | 1% | -5% | 5µM*
CCC(C)n1c(=S)[nH]c2ccccc2c1=O (stereo unspecified) | -5% | 0.89µM* | 10% | ? | -3% | 4.5µM*
COc1cc(C=O)ccc1OCCCOc1ccccc1C(=O)O | 5% | 1.4µM* | 7% | 2% | 1% | 6.3µM*
COc1ccc(-c2noc(-c3ccccc3-c3ccccc3)n2)cc1 | 4% | 16µM* | -2% | ? | . | 12%
CCOC(=O)C1=C(C)N(C[C@@H]2CC[C@@H](Cc3ccc(-c4ccccc4)cc3)O2)C(=O)NC1c1cccc([N+](=O)[O-])c1 (stereo partly specified) | . | . | -13% | 3% | -11% | .
O=S1c2ccccc2Sc2ccccc21 | . | . | 5% | . | 6% | .
O=C(c1c[nH]c2ccccc12)C(Cl)c1ccccc1 (stereo unspecified) | -44% | -22% | 2% | ? | 6.3µM* | 2%
Cc1ccccc1NC(=S)NC1CCCC1 | -18% | 7.9µM* | -42% | ? | 2% | 8.9µM*
CN1CCN(C(=S)Nc2ccc(Cl)cc2)CC1 | -5% | 0% | 11% | ? | 15% | 5%
Cc1ccc(NC(=S)N(CCN(C)C)C(C)c2ccco2)cc1Cl (stereo unspecified) | -5% | 13µM* | -26% | 4% | -14% | ?
Cc1occc1C(=O)N/N=C/C=C/c1ccccc1[N+](=O)[O-] | 11% | 11µM* | 4% | ? | 2% | ?
COc1cccc([C@@H]2Oc3ccc(OC)cc3/C(=N/O[C@@H](C)CN3CCCCc4nc(C)c(C)cc43)[C@@H]2O)c1 | . | -15%[10 µM] | . | . | . | 10%[10 µM]
CCOc1cc(N2CCOCC2)c(OCC)cc1NC(=O)COc1ccccc1[N+](=O)[O-] | -2% | -17% | 13% | ? | 1% | 2%
COc1ccccc1C(=O)NNC(=O)C(=O)Nc1ccc(C)c(Cl)c1 | 17% | ? | -23% | ? | 3% | -18%
O=C(CNC(=S)N(Cc1ccccc1)Cc1ccccc1F)NCc1ccc(Cl)cc1 | -8% | 2µM* | -31% | ? | -1% | -15%
CC(C)(C)C1CCc2c(C(=O)NNC(=O)/C=C/C(=O)O)csc2C1 (stereo unspecified) | 0% | ? | 24% | 13% | 0% | 14µM*
CC(=C/C(=O)O)/C=C/c1ccc(Cl)o1 | 2% | -9% | -15% | ? | 2% | ?
CC(C)Cc1ccc(C(C)C(=O)Nc2ccc(O)cc2)cc1 (stereo unspecified) | -1% | ? | -45% | ? | ? | 18µM*
CC(=O)OCCN(CCCn1c(-c2ccncc2)nc2ccccc21)c1nc(CN2CCCCC2)cs1 | 3% | 5% | -12% | 5% | -5% | -9%
CCOc1ccc(C(=O)NC(=S)Nc2ccc(N3CCCCC3)cc2)cc1[N+](=O)[O-] | 3% | 3.2µM* | -3% | -1% | 13% | 4µM*
SMILES | Mito fusion act | RORg inh | Integrin act MD | BCR signal inh | uPA surface inh | Gal4-VP16 FLuc
CC(=O)c1ccc(OCc2cc(C(=O)NCCn3nc(C)cc3C)no2)cc1 | 1% | ? | 20% | 4% | -7% | 12%
CC(=O)Nc1cc2c(s1)c1cnn(Cc3ccccc3F)c(=O)c1n2C | -6% | . | . | 13% | . | .
CC1CC(C)(C)NC(=S)N1CCCC(=O)NCc1ccccc1 (stereo unspecified) | -1% | ? | 2% | 6% | 1% | 13%
O=c1cc(-c2c(F)c(F)c(F)c(F)c2F)oc2c(F)c(F)c(F)c(F)c12 | -22% | 2.5µM* | . | ? | . | 3.2µM*
CCCN(Cc1ccccc1)C(=S)NC(=O)c1ccccc1[N+](=O)[O-] | -4% | 0.35µM* | 5% | 1% | 1% | 1µM*
COc1ccccc1/C=C/C=N/n1c(C2CCCCC2)n[nH]c1=S | -1% | 1.4µM* | -13% | -1% | 1% | 2.5µM*
O=c1ccc2c(OCCCCOc3ccccc3)c3ccoc3cc2o1 | . | 22% | . | . | . | -16%
CC(=O)c1c(N2CCCCC2)nc(=S)n(Cc2ccccc2)c1C | -8% | 11µM* | -33% | 0% | 0% | -25%
N#Cc1ccccc1S(=O)(=O)N1CCN(c2nc(-c3cccnc3)nc3ccccc23)CC1 | 15% | . | 24% | 17% | -13% | .
c1ccc2c(CCNc3ncnc4nc[nH]c34)c[nH]c2c1 | -3% | ? | -19% | ? | 2.8µM* | ?
c1ccc(-c2nnc(-c3ccccn3)s2)nc1 | -5% | 1.8µM* | 6% | ? | -7% | 5%
Cc1ccc(-n2c(C)cc(/C=N/NC(=O)CC3(C)OCCO3)c2C)cc1 | 1% | -22% | -21% | ? | 1% | ?
CC(C)=CCCC1(C)C=Cc2c(c(C)cc3c2[nH]c2ccccc23)O1 (stereo unspecified) | . | 30% | . | . | . | -7%
Cc1nc2sc3c(c2c(=N)n1N)CC(C)(C)OC3 | 2% | -3% | 1% | -2% | . | -9%
Cc1cc(-n2c(C)cc(C(=S)N3CCOCC3)c2C)ccc1Br | 29% | 8.9µM* | 0% | -12% | 6% | ?
CC(C)NC(=O)C1CCN(C2CCN(C(=O)c3cc4c(s3)CCCCC4)CC2)CC1 | -3% | 10µM* | -43% | -1% | -4% | 7.9µM*
O=C(Nc1cccc(C(F)(F)F)c1)Nc1ccc(N2CCCC2)c(S(=O)(=O)Nc2ccccc2Cl)c1 | 6% | ? | -52% | ? | -10% | 11µM*
Clc1ccccc1CSc1nncn1NC/C=C/c1ccccc1 | 22µM* | 2% | -32% | -16% | 3% | 0%
Cc1nn(-c2ccccc2)c(C)c1/C=N/n1c(-c2ccccc2Br)n[nH]c1=S | ? | ? | -21% | 11% | -7% | -9%

High-throughput results from PubChem.
